Screening data as filed in PubChem.
In the library only some 1.3% were active in any assay of this set; here they are far more common.
C2C12 statin: suppression of simvastatin myotoxicity; C2C12 myotubes + simvastatin, ATP luminescence, 48 h; scaled: DMSO 0, geranylgeraniol control 100; rescue of ATP level, % at 7.49 µM; hit rate 0.78% among 330,000;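 active = mean ATP rescue above about 67%, or every replicate alone reaching that limit, limit read from the data, passing the limit was not always enough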;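 note: myotubes were challenged with 10 µM simvastatin during compound exposure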
AI-2 QS modul: Vibrio harveyi AI-2 quorum sensing modulation; hit rate 0.4% among 300,000; Vibrio harveyi JMH597 AI-2 luminescence/OD600 ratio, 9 h; active compounds read low; strain lacks LuxN and CqsS sensors; 0 = neutral-control median; AID 2094; activity change, % at 7.5 µM; in the data active = activity change below about -75%, passing the limit was not always enough;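 note: luminescence divided by OD600 gain over 9 h not by final OD600 alone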
HIF activator: HIF pathway transcriptional activation. U2OS HRE-luciferase reporter, luminescence; normalized: DMSO 0%, desferrioxamine 100%. activation, % at 7.5 µM (by protocol). hit rate 0.32% among 300,000. AID 1910;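 active = mean activation of at least 10% of the iron chelator positive control signal, with at least half of replicates also reaching 10%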
PGC1a acetyl inh: PGC1a acetylation modulation, inhibitor mode; U2OS PGC1a acetylation, AlphaScreen anti-acetyl-lysine; with virally co-expressed GCN5 acetyltransferase; inhibition, % at 15.6 µM; AID 651687; hit rate 0.17% among 350,000;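 active = every replicate shows inhibition of at least 40%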;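 note: 0% = neutral control wells and 100% = positive control wells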
Rce1 inh: blocks yeast Ras-converting enzyme; Q03530; calls only; yeast membranes, quenched prenylated peptide cleavage fluorescence; hit rate 0.27% among 290,000;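 active = fall in fluorescence gain of 50% or more versus controls, with final raw signal at or below 3038400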;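 note: plate controls were neutral control wells for no effect and wells lacking membranes for full effect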
Target sequence (Q03530 whole entry, looked up): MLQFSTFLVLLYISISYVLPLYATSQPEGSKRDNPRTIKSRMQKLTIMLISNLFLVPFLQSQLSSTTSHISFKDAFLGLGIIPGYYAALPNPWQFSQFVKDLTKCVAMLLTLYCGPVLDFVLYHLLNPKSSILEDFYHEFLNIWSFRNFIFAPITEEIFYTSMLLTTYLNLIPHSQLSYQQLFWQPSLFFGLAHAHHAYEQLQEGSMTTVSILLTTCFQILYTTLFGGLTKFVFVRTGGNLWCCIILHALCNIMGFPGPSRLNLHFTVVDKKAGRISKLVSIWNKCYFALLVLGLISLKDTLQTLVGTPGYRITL
The depositor's hits bear a star; i = inactive; ? = inconclusive; . = not tested or not shown; + = active, no number.

SMILES	C2C12 statin	AI-2 QS modul	HIF activator	PGC1a acetyl inh	Rce1 inh
CN(C)CCN(C(=O)c1ccc2ccccc2c1)c1nc2c(F)cc(F)cc2s1	19	17	1	.	i
O=S(=O)(c1ccccc1)c1cnn2c(C(F)(F)F)cc(-c3ccccc3)nc12	5	5	-1	9	i
CN(C)CC(=O)Nc1ccc2c(c1)[C@H]1C[C@@H](CC(=O)NCc3ccc(-c4ccccc4)cc3)O[C@@H](CO)[C@H]1O2	-4	.	.	-8	.
CCC(C)NS(=O)(=O)c1ccc(NC(C)=O)cc1 (configuration not stated)	-5	5	0	16	i
O=C(c1ccc(Br)cc1)c1cn[nH]c1-c1ccccc1O	18	-81*	-2	.	i
CSc1ccc(C(C(C(=O)c2cccs2)N2CCOCC2)N2CCOCC2)cc1 (configuration not stated)	77*	1	0	-7	i
CCn1cc(S(=O)(=O)c2ccc(OC)cc2)c(=O)c2cc(F)c(N3CCN(C)CC3)cc21	6	23	0	10	+
CC(O)CNc1ncnc2nc[nH]c12 (configuration not stated)	-10	7	0	6	i
CCN(CC)c1ccc(C(=O)c2ccccc2C(=O)O)c(O)c1	9	35	-1	.	+
C=CCn1c(SCC(=O)Nc2ccc(N(C)C)cc2)nnc1-c1cccc(C)c1	84*	143	0	-7	i
CC(C)(C)c1ccc(C(=O)N2CCN(c3ncccn3)CC2)cc1	-7	16	0	.	i
Oc1c(C(Nc2ccccn2)c2ccccn2)ccc2cccnc12 (configuration not stated)	.	?	14*	30	i
O=C(N/N=C/c1ccc(O)c([N+](=O)[O-])c1)c1ccncc1	-9	32	0	-6	i
O=C1C=CCCN1C(=O)/C=C/c1ccccc1Cl	.	.	.	73*	.
C/C=C/c1ccc([C@@H]2[C@H](CO)N3C(=O)CN(S(=O)(=O)c4cccc(F)c4)C[C@@H]23)cc1	.	.	.	11	.
CSCCC1NC(=O)N(CC(=O)Nc2c(C(C)C)cccc2C(C)C)C1=O (configuration not stated)	-5	-4	-1	0	i
Cc1cc(C)nc(N/N=C/C2=C(O)CC(c3ccc(F)cc3)CC2=O)n1 (configuration not stated)	.	74	22*	26	i
O=C(C1CC1)N1CC(=O)N2[C@H](CO)[C@@H](c3ccc(Br)cc3)[C@H]2C1	.	.	.	3	.
C=CCOc1ccc(/C=C2\SC(=Nc3cccnc3)NC2=O)cc1	-1	21	84*	2	i
CSc1nc(NCC(C)O)c2c3c(sc2n1)CN(C)CC3 (configuration not stated)	7	11	1	.	+
O=C(N/N=C/c1ccco1)C1CC1c1ccccc1 (configuration not stated)	.	-86*	-1	.	i
Cc1ccc(S(=O)(=O)Nc2ccc3c(c2)CC(=O)N([C@@H](C)CO)C[C@H](C)[C@@H](CN(C)Cc2ccc(Cl)c(Cl)c2)O3)cc1	72*	.	.	2	.
O=C(Cn1ncc2c3ccccc3n(Cc3cccc(Cl)c3)c2c1=O)NCC1CCCO1 (configuration not stated)	100*	13	0	1	i
COc1ccc(/C=N/Nc2nncn2N)cc1Br	1	49	-19	69*	i
C/C(NCc1ccccc1)=C(\C#N)C(=O)NCc1ccccc1	-20	28	0	-6	i
SMILES	C2C12 statin	AI-2 QS modul	HIF activator	PGC1a acetyl inh	Rce1 inh
S=C1NC2=C(CCCC2=C2SCCS2)C(c2ccccc2)N1 (configuration not stated)	.	38	69*	?	i
Nc1cc(Oc2cccnc2)cc([N+](=O)[O-])c1	.	6	0	-1	i
Cc1cccc(-c2ccc([C@@H]3[C@@H](CO)N4CCCCN(C(=O)c5ccc6c(c5)OCO6)C[C@H]34)cc2)c1	3	.	.	0	.
Oc1c(N=NC(=S)Nc2ccccc2F)c2ccccc2n1Cc1ccccc1Cl	-19	25	-1	8	+
c1ccc(-c2cnnc(-c3ccccn3)n2)cc1	-19	11	1	-4	i
CCC(Sc1nc(C)cc(=O)[nH]1)C(=O)Nc1sc2c(c1C#N)CCCC2 (configuration not stated)	4	11	23*	-19	i
O=C(N/N=C/c1cccc(C(F)(F)F)c1)c1ccccc1O	.	30	0	-2	i
Cc1cc(=O)[nH]c(Nc2c(C)n(C)n(-c3ccccc3)c2=O)n1	124*	-1	0	-2	i
CO[C@@H]1CN(C)C(=O)c2ccc(NS(C)(=O)=O)cc2OC[C@@H](C)N(C(=O)C2CCCC2)C[C@@H]1C	.	.	.	-2	.
Clc1ccc(N2COC3c4cccc5cccc(c45)C32)cc1 (configuration not stated)	5	20	0	-8	.
Cn1nccc1C(=O)N/N=C/c1c(O)ccc2ccccc12	-33	4	101*	.	i
CN(C)c1ccc(/C=N/NC(=O)CNC(=O)c2ccc3c(c2)OCCO3)cc1	.	23	0	.	+
Cc1noc(C)c1S(=O)(=O)Nc1ccc2c(c1)C(=O)N([C@H](C)CO)C[C@@H](C)[C@H](CN(C)Cc1ccccc1)OCCCC[C@H](C)O2	.	.	.	9	.
COc1cc(NC(=O)CN2C(=O)NC3(CCOc4ccccc43)C2=O)cc(OC)c1 (configuration not stated)	-2	.	.	1	.
Cc1ccc(CN(C(=O)c2ccco2)C(C(=O)NC2CCCC2)c2ccc(N3CCOCC3)cc2)cc1 (configuration not stated)	119*	-6	0	-2	i
C[C@@H]1CCCCO[C@@H](CN(C)C(=O)Nc2ccccc2)[C@H](C)CN([C@H](C)CO)C(=O)c2cc(N(C)C)ccc2O1	35	.	.	0	.
COn1c(-c2ccccc2)nc2c1CCc1c-2no[n+]1[O-]	89*	12	1	6	i
Cc1cc(C)cc(N2CC(O)=C(c3nc4ccccc4c(=O)[nH]3)C2=N)c1	.	41	2	.	+
COc1ccc(S(=O)(=O)N(C)C[C@@H]2Oc3ccc(NS(=O)(=O)c4ccccc4)cc3C(=O)N([C@H](C)CO)C[C@@H]2C)cc1	0	.	.	2	.
C[C@@H]1CCCCO[C@H](CN(C)C(=O)Nc2cccc3ccccc23)[C@H](C)CN([C@@H](C)CO)C(=O)c2cc(NS(=O)(=O)c3ccc(Cl)cc3)ccc2O1	192*	.	.	-12	.
CN1c2ccc(-c3cccc(C#N)c3)cc2[C@@H]2[C@@H](CCN2C(=O)C2CCCCC2)[C@@H]1CO	.	.	.	-17	.
C[C@@H]1CN([C@@H](C)CO)S(=O)(=O)c2ccc(C3=CCCC3)cc2O[C@H]1CN(C)C(=O)c1cccnc1	-5	.	.	9	.
COc1cc(NC(=O)Cc2cccs2)ccc1-n1cnnn1	94*	9	0	0	i
O=C(COc1ccc(Cl)cc1)NCCCn1ccnc1	72*	9	0	6	i
C[C@H](CO)N1C[C@H](C)[C@H](CN(C)C)Oc2ncc(C#Cc3ccccc3)cc2C1=O	7	.	.	2	.
CCOc1cccc(/C=N/NC(=O)c2ccc3c(c2)OCCO3)c1O	27	-9	12*	.	i
